For ten compounds, relative GCLC transcription results are on record in PubChem BioAssay AID652014 (National Center for Advancing Translational Sciences (NCATS), 2013).

“And” between values parts separate entries of the source, which are not always exact repeats. Equal entries are not always repeated. The source made the active and inactive calls.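 Rule for the calls: active = relative GCLC transcription at 1 µM of at least 250%; inconclusive = relative GCLC transcription at 1 µM between 200% and 250%; inactive = relative GCLC transcription at 1 µM under 200%.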

The assay can be described thus: qHTS of Nrf2 Activators: Hit Validation in GCLC Induction Assay. The following applies: Hepa1c1c7 cells, GCLC mRNA qPCR, 24 h; at 1 µM; stronger effect = higher value. From the text: Many diseases have some form of oxidative stress injury and ties to inflammation, causing a host of problems for the patient. The antioxidant response element (ARE) plays an important role in alleviating the harmful effects of oxidative stress. The antioxidant response element (ARE) is a transcriptional regulatory element involved in the activation of genes coding for a number of antioxidant proteins and detoxifying enzymes. These enzymes work in concert to protect tissues from oxidative insults and chemical toxicities in human hepatocytes and immune cells. The protective effects of ARE activation are primarily triggered through Nrf2 (NF-E2-related factor) binding to and activating AREs. It is known that Nrf2 controls the production of over 250 antioxidant and detoxification proteins (Hu et al., 2006), thereby protecting tissues by increasing cellular antioxidant content and suppressing inflammatory signaling pathways. The transcription factor Nrf2 is a central link between oxidative chemicals, such as phenolic antioxidants and electrophilic compounds, and the activation of ARE. Nrf2 levels are constitutively low as a consequence of its interaction with Keap1, which targets its degradation (Zipper and Mulcahy, 2002). Electrophiles react with key cysteine residues in Keap1, releasing Nrf2 and allowing its translocation to the nucleus. Once within the nucleus, Nrf2 complexes with coactivators such as p300, and binds to the AREs to induce gene transcription of cytoprotective enzymes, resulting in the prevention of toxicity. Activation of Nrf2 protects tissues by increasing cellular antioxidant content and suppressing inflammatory signaling pathways. Identifying novel and potent Nrf2 activators by using the AREc32 cell line to detect ARE activation by small molecules will lead to the identification and development of probes to study protective pathways in multiple tissues. These specific probes are essential to study the ARE pathway, and eventually to determine whether this pathway does activate genes that could protect against a host of diseases, including cardiovascular diseases, obesity, diabetes, Alzheimer's, and Parkinson's disease. This project's aim is to identify novel and potent Nrf2 activators by using the AREc32 cell line to detect ARE activation by small molecules, which will lead to the identification and development of probes to study the ARE pathway. Compounds that were identified in the primary screen were tested in this secondary assay to assess whether a hit also activates Nrf2 transcription of the target gene GCLC. NIH Chemical Genomics Center [NCGC] NIH Molecular Libraries Probe Centers Network [MLPCN] MLPCN Grant: DK081461 Assay Submitter (PI): Curtis Klaassen, University of Kansas Medical Center
Hepac1c7 cells were seeded into 24-well plates at a density of 30,000 cells/well in 1 mL complete media per well and cultured overnight to allow attachment. Cells were treated the next day with compounds (1 uM)or positive control for 24 h. Total RNA samples were then isolated by using RNAzol B reagent (Tel-Test, Inc., Friendswood, TX) according to the manufacturer's protocol. Total RNAs were reverse-transcribed into cDNA by High Capacity cDNA Archive Kits (Applied Biosystems, Foster City, CA) and the resulting cDNA was used for real-time PCR analysis using SYBR(R) Green PCR Master Mix in a 7900HT Fast Real-Time PCR System.
(In general: Quantitative high-throughput screening tests each substance at several concentrations.)
For `O=C(Nc1ncnc2sc3c(c12)CCC3)c1ccco1`, the relative GCLC transcription is 122% (inactive).
The value for `Cc1nc(NCc2ccco2)nc2c1C(=O)CC(C)C2` (stereo not given) was 158% (inactive).
The value for `COC(=O)c1c(NC(=O)c2ccccc2)sc(C(N)=O)c1C` was 120% (inactive); that for `CS(=O)(=O)c1nc(S(=O)(=O)c2ccc(Cl)cc2)c(N2CCOCC2)s1` was 148% (inactive); that for `O=C(Nc1ncnc2sc3c(c12)CCCCC3)c1ccco1` was 109% (inactive) and 134% (inactive).
The value for `O=C(Nc1cccc2ncccc12)c1ccc(Cl)cc1` was 369%.
Take `Clc1ccc2c(NCc3ccccn3)ncnc2c1`: the relative GCLC transcription was 181% (inactive).
Under `COc1ccc(NC(=O)c2cc(-c3cccs3)on2)c(OC)c1` stands 157% (inactive); under `COc1ccccc1NC(=O)c1cc(Cl)nc2ccccc12`, 461%; under `COc1ccc(NC(=O)c2cc(-c3ccco3)on2)c(OC)c1`, 155% (inactive).
